# Tested on: Plasmodium falciparum NF54 stage IV/V gametocytes
# Assay: % inhibition of gametocyte viability (luciferase reporter); higher = more inhibition
# Details: 5 µM; 48 h
# Procedure, shortened: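 Percent inhibition was normalised to controls from a single run. Stage IV/V gametocytes of the NF54-Pfs16-GFP-Luc line, at 2% gametocytaemia and 2% haematocrit, were exposed to compound at 1 or 5 µM for 48 h at 37 °C under stationary, hypoxic conditions. Luminescence was then read from 30 µL lysate mixed with 30 µL Promega luciferin substrate on a GloMax-Multi+ reader with 10 s integration.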
row,Compound,% inhibition of gametocyte viability
1,C[C@@H](c1nc(-c2ccc(C#N)cc2)cs1)[C@](O)(Cn1cncn1)c1ccc(F)cc1F,< 0%
2,O=C(Nc1ccccc1)N(Cc1cc(Br)ccc1O)c1ccc(F)cc1,< 0%
3,O=C(NC1CCCc2c1[nH]c1ccc(Cl)cc21)c1ccccn1 (stereo unspecified),< 0%
4,O=C(CSc1nnc(Br)n1-c1ccc(C2CC2)c2ccccc12)Nc1ccc(C(=O)O)cc1Cl,< 0%
5,O=C(NN1C(=O)[C@@H]2C3C=CC([C@H]4C[C@@H]34)[C@@H]2C1=O)c1ccc(C(F)(F)F)cc1,4.75%
6,CO[C@@]1(NC(=O)Cc2cccs2)C(=O)N2C(C(=O)O)=C(COC(N)=O)CS[C@@H]21,2.58%
7,c1ccc(-c2nnc3c4ccccc4c(N4CCNCC4)nn23)cc1,11.9%
8,O=C(O)c1ccccc1Sc1ncnc2sc3c(c12)CCC3,< 0%
9,CCNC(=O)Nc1cc2c(-c3ccnc(C)c3)ccc(CNC(=O)OC)c2cn1,5.9%
10,COc1c(F)c(F)cc2c(=O)c(C(=O)O)cn(C3CC3)c12,< 0%
11,COC1CC2CCC(C)C(O)(O2)C(=O)C(=O)N2CCCCC2C(=O)OC(C(C)CC2CCC(OCCO)C(OC)C2)CC(=O)C(C)/C=C(\C)C(O)C(OC)C(=O)C(C)CC(C)/C=C/C=C/C=C/1C (stereo unspecified),4.08%
12,O=C(Nc1nnc(-c2ccccc2)o1)c1ccc(F)cc1,< 0%
13,O=C(O)C(Cc1c[nH]c2ccccc12)N1C(=O)c2ccccc2C1=O (stereo unspecified),22.9%
14,O=C(NCc1ncc(C(F)(F)F)cc1Cl)c1c(Cl)cccc1Cl,< 0%
15,CC(C)(C)NC(=O)[C@@H]1C[C@@H]2CCCC[C@@H]2CN1C[C@@H](O)[C@H](Cc1ccccc1)NC(=O)[C@H](CC(N)=O)NC(=O)c1ccc2ccccc2n1,< 0%
16,N#Cc1cc([N+](=O)[O-])ccc1Oc1ccccc1Cl,< 0%
17,O=c1nc(N2CCN(CC3CCCCC3)CC2)sc2c([N+](=O)[O-])cc(C(F)(F)F)cc12,< 0%
18,[N-]=[N+]=N[C@H]1C[C@H](n2ccc(=O)[nH]c2=O)O[C@@H]1CO,< 0%
19,Cc1onc(-c2ccccc2Cl)c1C(=O)N[C@@H]1C(=O)N2[C@@H]1SC(C)(C)[C@@H]2C(=O)O,7.91%

row,Compound,% inhibition of gametocyte viability
1,O=C(c1ccccc1)N1CCN(c2ccccc2NC(=O)C(Cl)(Cl)Cl)CC1,< 0%
2,O=[N+]([O-])c1cn(Cc2nc(O)nc(O)c2Br)cn1,4.07%
3,CCc1nc2ccc(Cl)cn2c1C(=O)NCc1ccc(N2CCC(c3ccc(OC(F)(F)F)cc3)CC2)cc1,< 0%
4,Cc1ccc(C)c(OCCCCCCN2C[C@H](O)[C@@H](O)[C@H](O)[C@H]2CO)c1,11%
5,COc1cc(Cc2cc(N)nc(N)n2)cc(OC)c1OC,< 0%
6,O=C(Cn1cnc2ccccc2c1=O)Nc1ccccc1,1.55%
7,CC[C@H](NC(=O)[C@H](C)NC)C(=O)N1C[C@@H](O)C[C@H]1Cc1c(-c2[nH]c3cc(F)ccc3c2C[C@@H]2C[C@H](O)CN2C(=O)[C@H](CC)NC(=O)[C@H](C)NC)[nH]c2cc(F)ccc12,56%
8,O=C(N[C@H](CCS)C(=O)N[C@H](Cc1ccccc1)C(=O)O)c1cc2ccccc2[nH]1,12%
9,CCCCCCCc1[nH]c2ccccc2c(=O)c1O,< 0%
10,CN1CCN(Cc2ccc(-c3cnc4[nH]cc(-c5ccc6[nH]ccc6c5)c4c3)cc2)CC1,< 0%
11,CCc1oc2ccccc2c1C(=O)c1ccc(O)cc1,9.06%
12,C=CCc1cc(Cc2cnc(N)nc2N)cc(OC)c1O,< 0%
13,CC1(C)C[C@H]1C(=O)N/C(=C\CCCCSC[C@@H](N)C(=O)O)C(=O)O,< 0%
14,CCCCc1ccc(S(=O)(=O)Nc2cc(C)on2)cc1,< 0%
15,O=c1ccc2ncc(=O)n3c2n1CC3CN1CCC(NCc2cc3c(cn2)OCCC3)CC1 (stereo unspecified),< 0%
16,C=C[C@]1(C)C[C@@H](OC(=O)CS[C@@H]2C[C@H]3CC[C@@H](C2)N3C)[C@]2(C)[C@H](C)CC[C@]3(CCC(=O)[C@H]32)[C@@H](C)[C@@H]1O,< 0%
17,CN(C/C=C/C#CC(C)(C)C)Cc1cccc2ccccc12,< 0%
18,O=C(O)CCNC(=O)c1ccccc1,6.13%
19,Nc1nc(NC2Cc3ccc(F)cc3C2)nc(N2CCCCC2)n1 (stereo unspecified),7.28%

# Tested on: Plasmodium berghei ANKA liver stage in HepG2-A16-CD81
# Assay: % inhibition of liver stage parasite viability (luciferase); higher = more inhibition
# Details: 5 µM; 48 h
# Method: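 Single-concentration screen of the MMV Pandemic Response Box. P. falciparum NF54 asexual blood stages: pLDH assay, 72 h at 37 °C, 2 and 20 µM, n=2. Stage IV/V gametocytes (NF54): luciferase reporter (NF54-Pfs16-GFP-Luc, 48 h), ATP bioluminescence (24 h) and PrestoBlue (48 h) at 1 and 5 µM, n=1. P. berghei liver stage (luciferase in HepG2-A16-CD81, 48 h post infection) at 5 µM, n=4. All normalised to DMSO and kill controls as % inhibition.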
row,Compound,% inhibition of liver stage parasite viability
1,C[C@@H](c1nc(-c2ccc(C#N)cc2)cs1)[C@](O)(Cn1cncn1)c1ccc(F)cc1F,-4.98%
2,O=C(Nc1ccccc1)N(Cc1cc(Br)ccc1O)c1ccc(F)cc1,17.9%
3,O=C(NC1CCCc2c1[nH]c1ccc(Cl)cc21)c1ccccn1 (stereo unspecified),2.22%
4,O=C(CSc1nnc(Br)n1-c1ccc(C2CC2)c2ccccc12)Nc1ccc(C(=O)O)cc1Cl,27.6%
5,O=C(NN1C(=O)[C@@H]2C3C=CC([C@H]4C[C@@H]34)[C@@H]2C1=O)c1ccc(C(F)(F)F)cc1,26.8%
6,CO[C@@]1(NC(=O)Cc2cccs2)C(=O)N2C(C(=O)O)=C(COC(N)=O)CS[C@@H]21,11.5%
7,c1ccc(-c2nnc3c4ccccc4c(N4CCNCC4)nn23)cc1,7.03%
8,O=C(O)c1ccccc1Sc1ncnc2sc3c(c12)CCC3,-30.6%
9,CCNC(=O)Nc1cc2c(-c3ccnc(C)c3)ccc(CNC(=O)OC)c2cn1,25.9%
10,COc1c(F)c(F)cc2c(=O)c(C(=O)O)cn(C3CC3)c12,15.1%
11,COC1CC2CCC(C)C(O)(O2)C(=O)C(=O)N2CCCCC2C(=O)OC(C(C)CC2CCC(OCCO)C(OC)C2)CC(=O)C(C)/C=C(\C)C(O)C(OC)C(=O)C(C)CC(C)/C=C/C=C/C=C/1C (stereo unspecified),0.0625%
12,O=C(Nc1nnc(-c2ccccc2)o1)c1ccc(F)cc1,53.8%
13,O=C(O)C(Cc1c[nH]c2ccccc12)N1C(=O)c2ccccc2C1=O (stereo unspecified),21.1%
14,O=C(NCc1ncc(C(F)(F)F)cc1Cl)c1c(Cl)cccc1Cl,34.7%
15,CC(C)(C)NC(=O)[C@@H]1C[C@@H]2CCCC[C@@H]2CN1C[C@@H](O)[C@H](Cc1ccccc1)NC(=O)[C@H](CC(N)=O)NC(=O)c1ccc2ccccc2n1,26.6%
16,N#Cc1cc([N+](=O)[O-])ccc1Oc1ccccc1Cl,12.4%
17,O=c1nc(N2CCN(CC3CCCCC3)CC2)sc2c([N+](=O)[O-])cc(C(F)(F)F)cc12,33.1%
18,[N-]=[N+]=N[C@H]1C[C@H](n2ccc(=O)[nH]c2=O)O[C@@H]1CO,-3.95%
19,Cc1onc(-c2ccccc2Cl)c1C(=O)N[C@@H]1C(=O)N2[C@@H]1SC(C)(C)[C@@H]2C(=O)O,17.1%

row,Compound,% inhibition of liver stage parasite viability
1,O=C(c1ccccc1)N1CCN(c2ccccc2NC(=O)C(Cl)(Cl)Cl)CC1,28.1%
2,O=[N+]([O-])c1cn(Cc2nc(O)nc(O)c2Br)cn1,19.1%
3,CCc1nc2ccc(Cl)cn2c1C(=O)NCc1ccc(N2CCC(c3ccc(OC(F)(F)F)cc3)CC2)cc1,72.1%
4,Cc1ccc(C)c(OCCCCCCN2C[C@H](O)[C@@H](O)[C@H](O)[C@H]2CO)c1,11.6%
5,COc1cc(Cc2cc(N)nc(N)n2)cc(OC)c1OC,81.6%
6,O=C(Cn1cnc2ccccc2c1=O)Nc1ccccc1,2.82%
7,CC[C@H](NC(=O)[C@H](C)NC)C(=O)N1C[C@@H](O)C[C@H]1Cc1c(-c2[nH]c3cc(F)ccc3c2C[C@@H]2C[C@H](O)CN2C(=O)[C@H](CC)NC(=O)[C@H](C)NC)[nH]c2cc(F)ccc12,37.5%
8,O=C(N[C@H](CCS)C(=O)N[C@H](Cc1ccccc1)C(=O)O)c1cc2ccccc2[nH]1,5.97%
9,CCCCCCCc1[nH]c2ccccc2c(=O)c1O,72.5%
10,CN1CCN(Cc2ccc(-c3cnc4[nH]cc(-c5ccc6[nH]ccc6c5)c4c3)cc2)CC1,33.2%
11,CCc1oc2ccccc2c1C(=O)c1ccc(O)cc1,39.9%
12,C=CCc1cc(Cc2cnc(N)nc2N)cc(OC)c1O,68.4%
13,CC1(C)C[C@H]1C(=O)N/C(=C\CCCCSC[C@@H](N)C(=O)O)C(=O)O,12.4%
14,CCCCc1ccc(S(=O)(=O)Nc2cc(C)on2)cc1,40.7%
15,O=c1ccc2ncc(=O)n3c2n1CC3CN1CCC(NCc2cc3c(cn2)OCCC3)CC1 (stereo unspecified),23.7%
16,C=C[C@]1(C)C[C@@H](OC(=O)CS[C@@H]2C[C@H]3CC[C@@H](C2)N3C)[C@]2(C)[C@H](C)CC[C@]3(CCC(=O)[C@H]32)[C@@H](C)[C@@H]1O,53%
17,CN(C/C=C/C#CC(C)(C)C)Cc1cccc2ccccc12,29.1%
18,O=C(O)CCNC(=O)c1ccccc1,16%
19,Nc1nc(NC2Cc3ccc(F)cc3C2)nc(N2CCCCC2)n1 (stereo unspecified),23.6%

# Source: the supplement of paper PMC7801607
